{"source": "PubChem BioAssay AID1159580", "about": "(chemical genetic matrix, 2015)", "test": "chemical genetic growth profiling, strain panel (AID 1159580);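 note: tested at 20 µM; growth read once vehicle control cultures reached saturation at 30 °C; 1 = growth at the plate median or of vehicle wells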", "settings": "S. cerevisiae deletion strains, growth OD", "note": "Where “and” joins values, the source holds several entries; their conditions need not be identical. Equal entries are not always repeated. The whole screen tested about 5,500 compounds, of which about 2,000 (36%) were called active. About 18% were inconclusive and are not listed. The list shows a part of the results. A number with no mark means an inactive call. Cut-off read from the data, not from the text of the source: active = normalized growth mostly below about 0.91 (no sharp cut-off); inconclusive = no clear call, values can overlap the other calls; inactive = mostly above about 0.92.", "data": [{"compound": "CCN(CC)C(=S)SSC(=S)N(CC)CC", "values": [{"measurement": "normalized growth", "setting": "locus YAL013W, strain DEP1, stronger effect = lower value", "value": "0.0629 (active) and 0.897 (active)"}, {"measurement": "normalized growth", "setting": "locus YAL021C, strain ccr4, stronger effect = lower value", "value": "0.0672 (active)"}, {"measurement": "normalized growth", "setting": "locus YAL026C, strain drs2, stronger effect = lower value", "value": "0.0682 (active)"}, {"measurement": "normalized growth", "setting": "locus YAL030W, strain snc1, stronger effect = lower value", "value": "0.0564 (active)"}, {"measurement": "normalized growth", "setting": "locus YAL040C, strain CLN3, stronger effect = lower value", "value": "0.308 (active)"}, {"measurement": "normalized growth", "setting": "locus YBL061C, strain skt5, stronger effect = lower value", "value": "0.062 (active)"}, {"measurement": "normalized growth", "setting": "locus YBR009C, strain hhf1, stronger effect = lower value", "value": "0.0652 (active)"}, {"measurement": "normalized growth", "setting": "locus YBR021W, strain FUR4, stronger effect = lower value", "value": "0.0934 (active)"}, {"measurement": "normalized growth", "setting": "locus YBR023C, strain chs3, stronger effect = lower value", "value": "0.0638 (active)"}, {"measurement": "normalized growth", "setting": "locus YBR171W, strain sec66, stronger effect = lower value", "value": "0.0771 (active)"}, {"measurement": "normalized growth", "setting": "locus YBR229C, strain ROT2, stronger effect = lower value", "value": "0.426 (active)"}, {"measurement": "normalized growth", "setting": "locus YBR231C, strain swc5, stronger effect = lower value", "value": "0.0656 (active)"}, {"measurement": "normalized growth", "setting": "locus YBR279W, strain paf1, stronger effect = lower value", "value": "0.063 (active)"}, {"measurement": "normalized growth", "setting": "locus YCL011C, strain gbp2, stronger effect = lower value", "value": "0.0576 (active)"}, {"measurement": "normalized growth", "setting": "locus YCL016C, strain dcc1, stronger effect = lower value", "value": "0.065 (active)"}, {"measurement": "normalized growth", "setting": "locus YCL029C, strain bik1, stronger effect = lower value", "value": "0.135 (active)"}, {"measurement": "normalized growth", "setting": "locus YCL061C, strain MRC1 (second series), stronger effect = lower value", "value": "0.936 (active)"}, {"measurement": "normalized growth", "setting": "locus YCL061C, strain MRC1, stronger effect = lower value", "value": "0.0667 (active)"}, {"measurement": "normalized growth", "setting": "locus YCL069W, strain vba3, stronger effect = lower value", "value": "0.0629 (active)"}, {"measurement": "normalized growth", "setting": "locus YCR088W, strain abp1, stronger effect = lower value", "value": "0.062 (active)"}, {"measurement": "normalized growth", "setting": "locus YDL005C, strain med2, stronger effect = lower value", "value": "0.0753 (active)"}, {"measurement": "normalized growth", "setting": "locus YDL035C, strain GPR1, stronger effect = lower value", "value": "0.0484 (active)"}, {"measurement": "normalized growth", "setting": "locus YDL040C, strain nat1, stronger effect = lower value", "value": "0.0568 (active)"}, {"measurement": "normalized growth", "setting": "locus YDL074C, strain BRE1, stronger effect = lower value", "value": "0.0817 (active)"}, {"measurement": "normalized growth", "setting": "locus YDL101C, strain DUN1, stronger effect = lower value", "value": "0.068 (active)"}, {"measurement": "normalized growth", "setting": "locus YDL134C, strain PPH21, stronger effect = lower value", "value": "0.0516 (active)"}, {"measurement": "normalized growth", "setting": "locus YDL185W, strain tfp1, stronger effect = lower value", "value": "0.788 (active)"}, {"measurement": "normalized growth", "setting": "locus YDL192W, strain arf1, stronger effect = lower value", "value": "0.0621 (active)"}, {"measurement": "normalized growth", "setting": "locus YDR001C, strain nth1, stronger effect = lower value", "value": "0.0666 (active)"}, {"measurement": "normalized growth", "setting": "locus YDR069C, strain doa4, stronger effect = lower value", "value": "0.0647 (active)"}, {"measurement": "normalized growth", "setting": "locus YDR101C, strain arx1, stronger effect = lower value", "value": "0.101 (active)"}, {"measurement": "normalized growth", "setting": "locus YDR137W, strain rgp1, stronger effect = lower value", "value": "0.0968 (active)"}, {"measurement": "normalized growth", "setting": "locus YDR150W, strain NUM1, stronger effect = lower value", "value": "0.0605 (active)"}, {"measurement": "normalized growth", "setting": "locus YDR159W, strain sac3, stronger effect = lower value", "value": "0.0932 (active)"}, {"measurement": "normalized growth", "setting": "locus YDR162C, strain NBP2, stronger effect = lower value", "value": "0.0518 (active)"}, {"measurement": "normalized growth", "setting": "locus YDR195W, strain ref2", "value": "0.121 (active)"}, {"measurement": "normalized growth", "setting": "locus YDR297W, strain sur2, stronger effect = lower value", "value": "0.0658 (active)"}, {"measurement": "normalized growth", "setting": "locus YDR318W, strain mcm21, stronger effect = lower value", "value": "0.0632 (active)"}, {"measurement": "normalized growth", "setting": "locus YDR334W, strain swr1, stronger effect = lower value", "value": "0.066 (active)"}, {"measurement": "normalized growth", "setting": "locus YDR335W, strain msn5, stronger effect = lower value", "value": "0.0613 (active)"}, {"measurement": "normalized growth", "setting": "locus YDR363W, strain ESC2, stronger effect = lower value", "value": 0.997}, {"measurement": "normalized growth", "setting": "locus YDR388W, stronger effect = lower value", "value": "0.0574 (active)"}, {"measurement": "normalized growth", "setting": "locus YDR392W, strain spt3, stronger effect = lower value", "value": "0.103 (active)"}, {"measurement": "normalized growth", "setting": "locus YDR502C, strain sam2, stronger effect = lower value", "value": "0.0592 (active)"}, {"measurement": "normalized growth", "setting": "locus YEL003W, strain gim4, stronger effect = lower value", "value": "0.0548 (active)"}, {"measurement": "normalized growth", "setting": "locus YEL037C, strain rad23, stronger effect = lower value", "value": "0.0581 (active)"}, {"measurement": "normalized growth", "setting": "locus YEL061C, strain CIN8 (second series), stronger effect = lower value", "value": "0.0638 (active)"}, {"measurement": "normalized growth", "setting": "locus YEL061C, strain CIN8, stronger effect = lower value", "value": "0.0531 (active)"}, {"measurement": "normalized growth", "setting": "locus YER015W, strain faa2, stronger effect = lower value", "value": "0.0589 (active)"}, {"measurement": "normalized growth", "setting": "locus YER016W, strain bim1, stronger effect = lower value", "value": "0.0621 (active)"}, {"measurement": "normalized growth", "setting": "locus YER110C, stronger effect = lower value", "value": "0.0748 (active)"}, {"measurement": "normalized growth", "setting": "locus YER111C, strain swi4, stronger effect = lower value", "value": "0.0842 (active)"}, {"measurement": "normalized growth", "setting": "locus YER155C, strain BEM2 (second series), stronger effect = lower value", "value": "0.092 (active)"}, {"measurement": "normalized growth", "setting": "locus YER155C, strain BEM2, stronger effect = lower value", "value": "0.0787 (active)"}, {"measurement": "normalized growth", "setting": "locus YER167W, strain BCK2, stronger effect = lower value", "value": "0.0526 (active)"}, {"measurement": "normalized growth", "setting": "locus YFR010W, strain ubp6, stronger effect = lower value", "value": "0.0704 (active)"}, {"measurement": "normalized growth", "setting": "locus YGL078C, strain dbp3, stronger effect = lower value", "value": "0.0558 (active)"}, {"measurement": "normalized growth", "setting": "locus YGL086W, strain mad1, stronger effect = lower value", "value": "0.0539 (active)"}, {"measurement": "normalized growth", "setting": "locus YGL167C, strain pmr1, stronger effect = lower value", "value": "0.0736 (active)"}, {"measurement": "normalized growth", "setting": "locus YGL173C, strain kem1, stronger effect = lower value", "value": "0.0686 (active)"}, {"measurement": "normalized growth", "setting": "locus YGL227W, strain vid30, stronger effect = lower value", "value": "0.0649 (active)"}, {"measurement": "normalized growth", "setting": "locus YGL240W, strain doc1, stronger effect = lower value", "value": "0.0818 (active)"}, {"measurement": "normalized growth", "setting": "locus YGL248W, strain PDE1, stronger effect = lower value", "value": "0.0479 (active)"}, {"measurement": "normalized growth", "setting": "locus YGL253W, strain hxk2, stronger effect = lower value", "value": "0.0556 (active)"}, {"measurement": "normalized growth", "setting": "locus YGR078C, strain PAC10, stronger effect = lower value", "value": "0.0528 (active)"}, {"measurement": "normalized growth", "setting": "locus YGR135W, strain pre9, stronger effect = lower value", "value": "0.0614 (active)"}, {"measurement": "normalized growth", "setting": "locus YGR229C, strain SMI1, stronger effect = lower value", "value": "0.0585 (active) and 0.186 (active)"}, {"measurement": "normalized growth", "setting": "locus YGR252W, strain gcn5, stronger effect = lower value", "value": "0.111 (active)"}, {"measurement": "normalized growth", "setting": "locus YHR013C, strain ard1, stronger effect = lower value", "value": "0.114 (active)"}, {"measurement": "normalized growth", "setting": "locus YHR027C, strain rpn1, stronger effect = lower value", "value": "0.0617 (active)"}, {"measurement": "normalized growth", "setting": "locus YHR030C, strain SLT2, stronger effect = lower value", "value": "0.0521 (active) and 0.114 (active)"}, {"measurement": "normalized growth", "setting": "locus YHR079C, strain IRE1 (second series), stronger effect = lower value", "value": "0.0828 (active)"}, {"measurement": "normalized growth", "setting": "locus YHR079C, strain IRE1, stronger effect = lower value", "value": "0.111 (active)"}, {"measurement": "normalized growth", "setting": "locus YHR094C, strain hxt1, stronger effect = lower value", "value": "0.0606 (active)"}, {"measurement": "normalized growth", "setting": "locus YHR129C, strain ARP1, stronger effect = lower value", "value": "0.0581 (active)"}, {"measurement": "normalized growth", "setting": "locus YHR142W, strain chs7, stronger effect = lower value", "value": "0.0762 (active)"}, {"measurement": "normalized growth", "setting": "locus YHR200W, strain rpn10, stronger effect = lower value", "value": "0.0631 (active)"}, {"measurement": "normalized growth", "setting": "locus YIL066C, strain RNR3, stronger effect = lower value", "value": "0.0508 (active)"}, {"measurement": "normalized growth", "setting": "locus YIL073C, strain SPO22, stronger effect = lower value", "value": "0.104 (active)"}, {"measurement": "normalized growth", "setting": "locus YIL125W, strain kgd1, stronger effect = lower value", "value": "0.0593 (active)"}, {"measurement": "normalized growth", "setting": "locus YIR030C, strain dcg1, stronger effect = lower value", "value": "0.0587 (active)"}, {"measurement": "normalized growth", "setting": "locus YJL092W, strain hpr5, stronger effect = lower value", "value": "0.0611 (active)"}, {"measurement": "normalized growth", "setting": "locus YJL095W, strain BCK1 (second series), stronger effect = lower value", "value": "0.0583 (active)"}, {"measurement": "normalized growth", "setting": "locus YJL095W, strain BCK1, stronger effect = lower value", "value": "0.0582 (active) and 0.114 (active)"}, {"measurement": "normalized growth", "setting": "locus YJL115W, strain asf1, stronger effect = lower value", "value": "0.0765 (active)"}, {"measurement": "normalized growth", "setting": "locus YJL129C, strain trk1, stronger effect = lower value", "value": "0.0869 (active)"}, {"measurement": "normalized growth", "setting": "locus YJL134W, strain LCB3, stronger effect = lower value", "value": "0.0503 (active)"}, {"measurement": "normalized growth", "setting": "locus YJL154C, strain vps35, stronger effect = lower value", "value": "0.0608 (active)"}, {"measurement": "normalized growth", "setting": "locus YJL164C, strain tpk1, stronger effect = lower value", "value": "0.0649 (active)"}, {"measurement": "normalized growth", "setting": "locus YJL166W, strain qcr8, stronger effect = lower value", "value": "0.0615 (active)"}, {"measurement": "normalized growth", "setting": "locus YJL168C, strain set2, stronger effect = lower value", "value": "0.0602 (active)"}, {"measurement": "normalized growth", "setting": "locus YJL187C, strain SWE1 (second series), stronger effect = lower value", "value": "0.102 (active)"}, {"measurement": "normalized growth", "setting": "locus YJL187C, strain SWE1, stronger effect = lower value", "value": "0.0577 (active)"}, {"measurement": "normalized growth", "setting": "locus YJR043C, strain POL32, stronger effect = lower value", "value": "0.0598 (active)"}, {"measurement": "normalized growth", "setting": "locus YJR066W, strain TOR1, stronger effect = lower value", "value": "0.00329 (active)"}]}]}
